MITF TRPM1 inh – reduces MITF-dependent TRPM1 promoter luciferase signal | inhibition, % at 12.5 µM | 330,000 compounds, 0.83% hits | SK-MEL-5 TRPM1 promoter luciferase, 24 h | AID 488899;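 active = mean inhibition across replicates of 60% or more, whatever share of single replicates reaches that level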
HIF-2a inh – HIF-2a inhibition | 786-0 RCC cells HIF-2a reporter, luciferase luminescence, overnight | inhibition, % at 18.8 µM | AID 624352 | 360,000 compounds, 0.72% hits;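 active = inhibition of the luminescence signal of 40% or more relative to plate controls, in a single-dose primary screen at 18.75 µM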
ABHD5-PLIN5 inh – inhibitors of human ABHD5-perilipin-5 interaction; inhibition, % at 4 µM; Q00G26+Q8WTS1; Split G. princeps luciferase complementation, luminescence, 4 h; 360,000 compounds, 0.78% hits; AID 602281;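 active = inhibition above the mean inhibition across every tested compound plus 3 SD, cut at about 22% in these data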
CF NFkB block – cystic fibrosis NF-kB activation inhibition; 360,000 compounds, 0.86% hits; inhibition, % at 5 µM; KKLEB NF-kB-GFP reporter, PAF-induced, GFP fluorescence overnight;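 active = at least 50% inhibition at 5 µM, scaled per plate between neutral and stimulator controls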;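 note: PAF is a Pseudomonas aeruginosa culture filtrate used as stimulus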
KKLEB cytotox – CF airway cell cytotoxicity counter-screen; 360,000 compounds, 0.36% hits; AID 602141; activity change (cytotoxicity), % at 5 µM; KKLEB CF airway cells viability, ATPlite luminescence, overnight; stronger effect = lower value; cells stimulated with P. aeruginosa culture filtrate;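 active = corrected activity change at or below -50% at 5 µM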
Peg3 prom inh-1 – inhibitors of Peg3 promoter; HeLa PEG-Prom luciferase reporter, luminescence, overnight; inhibition, % at 20 µM; 360,000 compounds, 1.7% hits; AID 588405;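 active = inhibition of at least 50% at 20 µM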
Peg3 prom inh-2 – Peg3 promoter inhibition confirmation; inhibition, % at 20 µM; 1,300 compounds, 84% hits; AID 602417; shares compounds with Peg3 prom inh-1; HeLa PEG-Prom luciferase reporter, luminescence, overnight;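 active = at 20 µM dose, 40% or more inhibition averaged across four replicates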
CF NFkB inh conf – confirmation of cystic fibrosis induced NF-kB inhibitors; shares compounds with CF NFkB block; KKLEB CF airway cells, PAF-induced NF-kB-GFP fluorescence, overnight; inhibition, % at 5 µM; 1,300 compounds, 64% hits; in the data active = inhibition above about 40%;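 note: stimulus PAF is a Pseudomonas aeruginosa filtrate and not platelet activating factor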
ABHD5 PLIN5 conf – confirmation of human ABHD5-PLIN5 interaction inhibitors; inhibition, % at 4 µM; biochemical ABHD5-PLIN5 interaction, luminescence; shares compounds with ABHD5-PLIN5 inh; 2,200 compounds, 67% hits; in the data active = inhibition above about 23%
HNF4 split-luc – HNF4 split-luciferase signal hit, counter-screen | shares compounds with ABHD5-PLIN5 inh | HNF4 dimerization, luminescence, biochemical | inhibition, % at 4 µM | 2,200 compounds, 77% hits | AID 651674;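 active = mean inhibition across replicate wells exceeding the computed hit threshold, cut at about 13% in these data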;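 note: light from luciferase halves that rejoin when HNF4 fusion proteins dimerize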
Mdm2-MdmX confirm – Mdm2/MdmX (human) interaction inhibition, confirmed; shares compounds with HIF-2a inh; SaOS-2 split-luciferase Mdm2/MdmX complementation, luminescence; inhibition, % at 8 µM; 740 compounds, 99% hits;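 active = mean inhibition of the luminescence signal across two replicates at or above 26 percent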
HIF-2a inh conf – confirmation of HIF-2a inhibitors | 786-0 RCC cells, HIF-2a luciferase reporter luminescence, overnight | 1,800 compounds, 56% hits | inhibition, % at 18.8 µM | shares compounds with HIF-2a inh;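 active = mean inhibition across four replicates of at least 40 percent at the single tested concentration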
HIF-1a counter – counter-screen for HIF-2a inhibitors: HIF-1a inhibition in MiaPaCa-2 cells; shares compounds with HIF-2a inh; MiaPaCa-2 HIF-1a luciferase reporter, desferoxamine, overnight; inhibition, % at 18.8 µM; 1,800 compounds, 72% hits;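 active = mean inhibition of the reporter signal across four replicates at the single tested dose of 50% or more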
A number is an active result; . = inactive; / = no result given. A selection: hits, their analogues and other compounds. The true share with any hit is near 3%.

SMILES | MITF TRPM1 inh | HIF-2a inh | ABHD5-PLIN5 inh | CF NFkB block | KKLEB cytotox | Peg3 prom inh-1 | Peg3 prom inh-2 | HIF-2a inh conf | HIF-1a counter | others
CCOC(=O)c1ccc2nc(Nc3nc4ccc(F)cc4s3)sc2c1 | 96 | 91 | . | . | . | 96 | 93 | 93 | 73
COc1cccc(C(C[N+](=O)[O-])c2c(C)[nH]n(-c3ccccc3)c2=O)c1 (stereo not given) | . | . | . | . | . | . | / | / | /
Cc1cc(Br)cn2c(Cc3ccccc3)c(-c3cccc(Cl)c3)nc12 | / | . | . | / | / | / | / | / | /
COc1ccc(CCNC2CC(=O)N(C3CCCCC3)C2=O)cc1OC (stereo not given) | . | . | . | . | . | . | / | / | /
O=C(NNC(=O)C1C2C=CC(C2)C1C(=O)O)c1cc(Cl)ccc1O (stereo not given) | . | . | . | . | . | . | / | / | /
CC(C)CC(=O)c1c(O)c(C=O)c(O)c2c1O[C@@]1(C)[C@@H](C2)C[C@H]2C[C@@H]1C2(C)C | . | . | . | . | . | . | / | / | /
CCOC(=O)C(NC(=O)c1cccc(Cl)c1)(Nc1sc2c(c1C(N)=O)CCC2)C(F)(F)F (stereo not given) | . | . | . | . | . | . | / | / | /
Cc1cc(C(=O)N2CCCC(C(=O)c3cccc(C(F)(F)F)c3)C2)nc(C)n1 (stereo not given) | . | . | . | . | . | . | / | / | /
Cc1cccc(C(=O)OCC(=O)NCc2cccs2)c1 | . | . | . | . | . | . | / | / | /
CNC[C@H](CC1CCCCC1)NC[C@H](Cc1ccccc1)NCCC12CC3CC(CC(C3)C1)C2 | . | 96 | . | 65 | -85 | 99 | 100 | . | 104 | Mdm2-MdmX confirm=103
CC(NC(=O)c1ccc([N+](=O)[O-])o1)C12CC3CC(CC(C3)C1)C2 (stereo not given) | 70 | 64 | . | 100 | -70 | 86 | 77 | . | 103
O=C1CCCN1CCCNc1nc(NCc2ccccc2)nc2ccsc12 | / | . | . | . | . | . | / | / | /
O=C1CSC(=S)N1Cc1cccnc1 | . | 46.6 | . | . | . | 95.8 | 50.1 | / | / | Mdm2-MdmX confirm=100.7
O=C(c1ccc(Br)cc1)N1CCN(c2ccccn2)CC1 | / | . | . | . | . | . | / | / | /
C/C(=N\Nc1ccc2nncn2n1)c1ccccn1 | / | . | . | . | . | 60 | 60 | / | / | Mdm2-MdmX confirm=83
Cc1nc(N2CCN(C)CC2)c2sc(=S)n(-c3ccccc3)c2n1 | . | . | . | . | . | . | / | / | /
Cc1cc(N2CCN(C)CC2)ccc1NC(=O)c1c2c(nc3ccccc13)CCN(Cc1ccccc1)C2 | 87 | . | . | . | -76 | 109 | 87 | / | / | Mdm2-MdmX confirm=102
CCC1=C(CC2NCCc3ccccc32)CC2c3cc(OC)c(OC)cc3CCN2C1 (stereo not given) | 70 | 41 | . | 63 | . | 61 | 80 | . | 104 | CF NFkB inh conf=72
O=C(CCl)N1N=C(c2ccco2)CC1c1cccs1 (stereo not given) | 74 | 40 | 24 | 58 | . | 90 | 78 | . | 73 | CF NFkB inh conf=.;ABHD5 PLIN5 conf=30;HNF4 split-luc=20
CC(=O)Nc1ccc(NC(=O)c2nc(S(=O)(=O)Cc3cccc(C)c3)ncc2Cl)cc1 | . | . | 66 | 102 | . | 102 | 96 | / | / | CF NFkB inh conf=82;Mdm2-MdmX confirm=103
COc1ccc2[nH]cc(C(=O)CCl)c2c1 | 91 | . | . | 82 | . | 107 | 97 | / | / | CF NFkB inh conf=113;Mdm2-MdmX confirm=102
CCCc1nc2oc3c(NCCCN(C)C)ncnc3c2c2c1CCCC2 | 78 | . | . | . | . | 92 | 93 | / | / | Mdm2-MdmX confirm=101
Cc1ccc(C(=O)N2CCN(c3cnn(C)c(=O)c3Cl)CC2)cc1 | . | . | . | . | . | . | / | / | /
CC(Oc1ccc(C(=O)c2ccc(F)cc2)cc1)C(=O)N1CCOCC1 (stereo not given) | . | . | . | . | . | . | / | / | /
COc1cc2cc(CCCO)oc(=O)c2cc1OC | . | . | . | . | . | . | / | / | /
SMILES | MITF TRPM1 inh | HIF-2a inh | ABHD5-PLIN5 inh | CF NFkB block | KKLEB cytotox | Peg3 prom inh-1 | Peg3 prom inh-2 | HIF-2a inh conf | HIF-1a counter | others
CC1CCN(C(=O)COC(=O)C23CC4CC(CC(O)(C4)C2)C3)CC1 | . | . | . | . | . | . | / | / | /
Cc1cc(C)c2nc(NNC(=O)c3ccc(S(=O)(=O)N4CCCC(C)C4)cc3)sc2c1 (stereo not given) | . | . | 23.2 | . | . | 65.8 | 74.9 | / | / | ABHD5 PLIN5 conf=59.2;Mdm2-MdmX confirm=85.7
O=c1cnnc(N/N=C/c2ccccn2)[nH]1 | 80 | . | . | . | . | 62 | 73 | / | / | Mdm2-MdmX confirm=87
COc1ccc(/C=C/C(=O)OCC(=O)NC2CCCC2)cc1OC | . | . | . | . | . | . | / | / | /
O=C(COC(=O)c1ccc(F)cc1F)Nc1cccc(S(=O)(=O)N2CCOCC2)c1 | . | . | . | . | . | . | / | / | /
O=C(O)c1ccc2nc(-c3ccccc3)sc2c1 | . | 78 | . | . | . | 87 | 46 | 62 | .
CSc1nc(N(C)CCO)c2sc3nc(-c4ccco4)c4c(c3c2n1)CCC4 | . | . | . | . | . | . | / | / | /
COc1cccc2nc3c(C(=O)NCCN(C)C)cccc3cc12 | 77 | 43 | . | . | . | 99 | 97 | . | 105
CC1CCN(c2ccc(-c3cccc(NC(=O)C(F)(F)F)c3)nn2)CC1 | . | 88 | . | . | -66 | 86 | 87 | 94 | 93
O=C1c2ccccc2S(=O)(=O)N1Cc1nc2ccccc2s1 | 70 | 67 | . | . | . | 93 | 58 | 76 | 75
CC(C)(C)c1ccc(Cn2c(=O)cnc3ccccc32)cc1 | . | 62 | . | . | . | 86 | 77 | 66 | 86
COc1ccc(CC(N)c2csc(NC(=O)c3ccc(OC)cc3)n2)cc1 (stereo not given) | / | . | . | . | . | . | / | / | /
Cc1ccc(/C=C2\SC(=S)N(CCCC(=O)Nc3ccccn3)C2=O)cc1 | 79 | 84 | . | . | . | 53 | 75 | / | / | Mdm2-MdmX confirm=93
O=C(Nc1cc(S(=O)(=O)N2CCOCC2)ccc1Cl)c1cc([N+](=O)[O-])ccc1Cl | . | 62 | . | . | . | 109 | 84 | 50 | .

High-throughput results: PubChem BioAssay, several laboratories
